# Test results reported in PubChem BioAssay (Tox21).
# Calls of active or inactive are those of the source. Where a call stands in place of a potency, no number is given. The call rests on the fitted dose curve.
# Target: Muscarinic acetylcholine receptor M1 (Homo sapiens) (UniProt P11229)
# Experiment: Cholinergic receptor muscarinic 1 (CHRM1) small molecule agonists, cell-based qHTS assay (AID 1963589); further: nearly all actives have a fitted effect of over 35% in size
# Settings: CHRM1-CHO cells, agonist mode, calcium flux fluorescence; series mostly up to 76.8 µM
# Text: National Center for Advancing Translational Sciences [NCATS]
# Division of Preclinical Innovation [DPI]
# U.S. Environmental Protection Agency [EPA]
# National Institutes of Environmental Health Sciences [NIEHS]
# National Toxicology Program [NTP]
# U.S. Food and Drug Administration [FDA]
# The CHRM1 is a muscarinic receptor. This receptor plays a crucial role in learning and memory processes and has long been identified as a promising therapeutic target for the improvement of cognitive decline in Alzheimer's disease (AD). The CHRM1-CHO cell line stably expressing human muscarinic acetylcholine receptor M1 (CHRM1) can be used for screening agonists and antagonists of interactions between CHRM1 and its ligands. The CHRM1-CHO Calcium Flux Assay is a homogeneous fluorescence-based assay for detecting the intracellular calcium level using FDSS kinetic plate reader system.
# CHRM1-CHO cells were dispensed at 1000 cells/3uL/well in 1536-well black-clear bottom plates using a Multidrop Dispenser. After the assay plates were incubated at a 37 C/5% CO2 incubator for 18 h, 3 uL of Dye Loading Buffer was transferred to the assay plate by a Flying Reagent Dispenser. The assay plates were incubated at 37 C for 1h. For agonist mode, 23 nL of compounds dissolved in DMSO, positive controls or DMSO only was transferred to the assay plate by a pin tool. […] Each test compound was measured at 15 concentrations in three independent runs.
# Sequence of Muscarinic acetylcholine receptor M1 (Homo sapiens) (P11229 whole entry, looked up): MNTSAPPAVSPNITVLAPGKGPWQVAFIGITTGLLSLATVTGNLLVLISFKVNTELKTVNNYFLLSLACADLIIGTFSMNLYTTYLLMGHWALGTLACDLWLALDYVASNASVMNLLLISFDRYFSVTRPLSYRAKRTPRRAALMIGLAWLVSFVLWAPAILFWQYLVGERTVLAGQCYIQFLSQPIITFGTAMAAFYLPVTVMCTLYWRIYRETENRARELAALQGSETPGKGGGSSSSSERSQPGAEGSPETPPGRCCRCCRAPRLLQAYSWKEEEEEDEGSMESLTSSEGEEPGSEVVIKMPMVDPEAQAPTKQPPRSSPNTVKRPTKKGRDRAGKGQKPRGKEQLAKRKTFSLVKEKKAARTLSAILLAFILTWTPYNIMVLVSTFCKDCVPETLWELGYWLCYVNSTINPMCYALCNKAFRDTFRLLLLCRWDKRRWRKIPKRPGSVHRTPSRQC
row,Structure (SMILES),Potency
1,CCCCCCCCCCCCc1ccccc1O,inactive
2,CC(=O)Nc1ccc2c(c1)Cc1cc(NC(C)=O)ccc1-2,inactive
3,Cc1ccc(C)c(C)c1,inactive
4,Cc1ccc(O)c(-n2nc3ccccc3n2)c1,inactive
5,Cc1cc(=O)oc2cc(O)ccc12,inactive
6,Cc1ccncc1,inactive
7,OCC1CCCO1 (stereo not given),inactive
8,CCCCCCCCCCN,inactive
9,COc1ccc(CCC(C)=O)cc1,inactive
10,CC(C)(CO)CO,inactive
11,CC(=O)Nc1ccc(C(=O)CCl)cc1,inactive
12,OCc1cccnc1,inactive
13,O=S1(=O)CCCO1,inactive
14,CCCOC(=O)c1ccccc1,inactive
15,N[C@@H](Cc1cc(I)c(Oc2cc(I)c(O)c(I)c2)c(I)c1)C(=O)O,inactive
16,c1ccc2scnc2c1,inactive
17,NNc1ccc(C(=O)O)cc1,inactive
18,NCCCCCCN,inactive
19,Cc1cc(=O)[nH]c(=S)[nH]1,inactive
20,Cc1ccc([N+](=O)[O-])c(C)c1,inactive

row,Structure (SMILES),Potency
1,Brc1ccc(Br)c(Br)c1,inactive
2,N#Cc1ccccc1,inactive
3,CCCCC/C=C\C/C=C\CCCCCCCC(=O)OC,inactive
4,O=C(O)CCCCC(=O)O,inactive
5,O=Cc1ccc(CO)o1,inactive
6,CC(C)=CCCC(C)CCO (stereo not given),inactive
7,OCC(O)CS (stereo not given),inactive
8,Cc1ccc2ncccc2c1,inactive
9,C/C=C/C=C/C(=O)O,inactive
10,CC(=O)[C@H]1CC[C@H]2[C@@H]3CC=C4C[C@@H](O)CC[C@]4(C)[C@H]3CC[C@]12C,inactive
11,O=C(O)c1cccc([N+](=O)[O-])c1,inactive
12,O=c1[nH]c(=O)n([C@H]2C[C@H](O)[C@@H](CO)O2)cc1Br,inactive
13,Cc1ncc[nH]1,inactive
14,C=CC[N+](C)(C)CC=C,inactive
15,O=C(c1cc(O)c(O)c(O)c1)c1ccc(O)c(O)c1O,inactive
16,CC(=O)OC[C@H]1O[C@@](COC(C)=O)(O[C@H]2O[C@H](COC(C)=O)[C@@H](OC(C)=O)[C@H](OC(C)=O)[C@H]2OC(C)=O)[C@@H](OC(C)=O)[C@@H]1OC(C)=O,inactive
17,C=CCNCC=C,inactive
18,Nc1ccc2c(c1)C(=O)c1ccccc1C2=O,inactive
19,CN(C)CCOC(=O)COc1ccc(Cl)cc1,inactive
20,CC(C)(CO)COC(=O)C(C)(C)CO,inactive
